According to PubChem BioAssay:
Active and inactive are the calls of the source. Unless noted, how the calls were made is not given here.

What was measured:
[1] = resazurin metabolic signal in HepG2 cells – cell-based, resazurin fluorescence, 24 h, PK04 Diversity Set, profiling panel (AID 1172); details: HepG2 viability, higher = more signal; further: test concentration not given here
[2] = budding yeast growth changes without added modifier – OD600, strain BY4716, 24 h, basal condition, primary screen (AID 1173); details: S. cerevisiae BY4716 growth, OD600, 24 h; higher = more signal, called active from +8 up or from −8 down
[3] = viability profiling in MM1S myeloma cells – cell-based, resazurin fluorescence, basal, 24 h, PK04 Diversity Set, profiling panel (AID 1174); details: higher = more signal, called active from +8 up or from −8 down;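 further: MM1S multiple myeloma cell line; test concentration not given here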
[4] = molecular target: Dihydroorotate dehydrogenase (quinone), mitochondrial (Plasmodium falciparum (isolate 3D7)) (UniProt Q08210); assay: inhibition of P. falciparum DHODH – biochemical, C-terminal His tag, absorbance 600 nm, primary screen (AID 1175); details: PfDHODH enzyme, DCIP absorbance 600 nm; higher = more signal, called active from +8 up or from −8 down;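 further: recombinant parasite enzyme with a five histidine tag at its C terminus; test concentration not given here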
[5] = inhibition of PAO1 biofilm formation – strain PAO1, LB-PBS medium, absorbance 600 nm, primary screen (AID 1176); further: test concentration not given here; details: P. aeruginosa PAO1 growth/biofilm, A600, 12 h; higher = more signal
[6] = growth modulation of vineyard yeast isolate – strain RM11-1a, OD600, basal, 24 h, primary screen (AID 1177);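 further: cultures grown under basal conditions with no added stressor; test concentration not given here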; details: S. cerevisiae RM11-1a growth, OD600, 24 h; higher = more signal, called active from +8 up or from −8 down
[7] = growth of efflux-deficient E. coli DRC39 – strain DRC39, OD650, 24 h, E. coli filamentation inducers, primary screen (AID 1178);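 further: growth measured as culture turbidity by optical density at 650 nm; test concentration not given here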; details: E. coli DRC39 acrAB, higher = more signal, called active from +8 up or from −8 down
[8] = growth of efflux-deficient E. coli DRC39 – strain DRC39, OD650, 48 h, E. coli filamentation inducers, primary screen (AID 1179);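 further: screen aims at cell division blockers that make cells filament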; details: E. coli DRC39 delta-acrAB growth, higher = more signal, called active from +8 up or from −8 down
[9] = viability profiling in RPMI8226 myeloma cells – cell-based, resazurin fluorescence, basal, 24 h, PK04 Diversity Set, profiling panel (AID 1180); details: higher = more signal;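 further: RPMI8826 multiple myeloma cell line at 5000 cells per well; test concentration not given here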
[10] = molecular target: E3 ubiquitin-protein ligase XIAP (Homo sapiens) (UniProt P98170); assay: small molecules binding XIAP protein – biophysical, small-molecule microarray, fluorescence 635 nm, primary screen (AID 1181); details: higher = more signal;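 further: score merges 667 nm emission and signal to noise over triplicate slides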
E3 ubiquitin-protein ligase XIAP (Homo sapiens), sequence (P98170 whole entry, looked up): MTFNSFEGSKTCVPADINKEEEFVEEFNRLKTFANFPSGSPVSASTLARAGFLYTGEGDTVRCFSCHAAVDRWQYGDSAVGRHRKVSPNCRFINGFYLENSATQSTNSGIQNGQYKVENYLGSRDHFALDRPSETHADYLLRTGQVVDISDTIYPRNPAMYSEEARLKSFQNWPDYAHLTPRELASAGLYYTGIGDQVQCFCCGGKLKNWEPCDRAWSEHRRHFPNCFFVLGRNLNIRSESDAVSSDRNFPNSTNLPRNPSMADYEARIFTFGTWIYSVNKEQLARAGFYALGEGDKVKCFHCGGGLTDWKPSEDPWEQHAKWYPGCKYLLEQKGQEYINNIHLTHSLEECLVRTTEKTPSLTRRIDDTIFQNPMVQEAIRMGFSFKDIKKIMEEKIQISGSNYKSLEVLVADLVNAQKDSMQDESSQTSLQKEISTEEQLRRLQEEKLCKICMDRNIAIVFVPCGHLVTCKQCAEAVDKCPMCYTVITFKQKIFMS

Dihydroorotate dehydrogenase (quinone), mitochondrial (Plasmodium falciparum (isolate 3D7)), sequence (Q08210 whole entry, looked up): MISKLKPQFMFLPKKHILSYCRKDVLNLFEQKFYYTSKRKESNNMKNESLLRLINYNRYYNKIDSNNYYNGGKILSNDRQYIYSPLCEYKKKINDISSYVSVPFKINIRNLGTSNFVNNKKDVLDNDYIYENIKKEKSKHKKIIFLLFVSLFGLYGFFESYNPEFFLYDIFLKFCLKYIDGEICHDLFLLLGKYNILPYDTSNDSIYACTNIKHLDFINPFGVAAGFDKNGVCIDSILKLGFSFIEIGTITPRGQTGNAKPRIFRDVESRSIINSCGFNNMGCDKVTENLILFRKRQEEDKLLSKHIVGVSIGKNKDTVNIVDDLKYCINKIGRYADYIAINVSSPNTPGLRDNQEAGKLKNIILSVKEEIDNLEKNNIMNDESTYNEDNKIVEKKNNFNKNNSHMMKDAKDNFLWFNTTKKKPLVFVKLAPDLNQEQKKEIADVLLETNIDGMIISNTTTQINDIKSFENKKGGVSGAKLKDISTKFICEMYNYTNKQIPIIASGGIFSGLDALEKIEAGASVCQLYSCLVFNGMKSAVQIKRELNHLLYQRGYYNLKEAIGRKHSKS

SMILES	z-score [1]	z-score [2]	z-score [3]	composite z-score [4]	z-score [5]	z-score [6]	z-score [7]	z-score [8]	z-score [9]	composite z-score [10]
C[C@@H](c1ccccc1)N1C(=O)[C@H]2[C@H]3[C@H](O)[C@H](O)CC(=NOC[C@@H](O)COCc4ccco4)[C@@H]3CC[C@H]2C1=O	-0.52	0.984 (inactive)	-0.422 (inactive)	0.407 (inactive)	0.176 (inactive)	0.819 (inactive)	-0.892 (inactive)	-0.41 (inactive)	0.2	-0.131
CO[C@@H]1COC(=O)CCC[C@@H](C)[C@H](OC)COC(=O)[C@H](Cc2ccccc2)NC(=O)CC=C[C@H]1C	0.229	-0.987 (inactive)	-0.15 (inactive)	0.615 (inactive)	-0.291 (inactive)	0.926 (inactive)	0.024 (inactive)	0.407 (inactive)	1.05	0.0155
C=CC[C@@H]1C=C[C@H](ON=C2c3cc(OC)ccc3O[C@H](c3cccc(OC)c3)[C@H]2O)[C@@H](CO)O1	-1.38	-0.903 (inactive)	-1.15 (inactive)	-0.726 (inactive)	0.113 (inactive)	-0.7 (inactive)	0.57 (inactive)	0.741 (inactive)	-1.37	-0.0834
CCc1cc2c(nc1CC)CCN(CCC(C)=NO[C@@H](C)c1cc(-c3c(C)cc(C)cc3C)no1)C2	-0.0169	-2.75 (inactive)	-0.433 (inactive)	-0.0406 (inactive)	0.903 (inactive)	0.526 (inactive)	0.416 (inactive)	0.566 (inactive)	0.374	0.19
CO[C@H]([C@@H](C)[C@H](OC)c1ccccc1)[C@H](C)[C@@H](OC)[C@H](C)C(C)=O	0.0132	-1.22 (inactive)	0.367 (inactive)	0.758 (inactive)	-0.373 (inactive)	0.135 (inactive)	-0.0566 (inactive)	-0.59 (inactive)	-0.0764	-0.21
CCCNC(=O)[C@@H]1c2ccccc2C(=O)N(c2ccc(C)cn2)[C@H]1c1ccc(CO)cc1	0.306	0.325 (inactive)	-0.472 (inactive)	-0.165 (inactive)	0.388 (inactive)	-0.826 (inactive)	0.232 (inactive)	0.0239 (inactive)	-0.682	-0.165
COC(=O)[C@H](C)NC(=O)[C@@H](C)CO	-1.1	-0.0616 (inactive)	-1.15 (inactive)	0.38 (inactive)	-0.351 (inactive)	0.312 (inactive)	-1.45 (inactive)	-0.489 (inactive)	-0.855	-0.102
CCCCCN1CC=CC23O[C@@H]4C=CCOC(=O)[C@@H]4[C@H]2C(=O)N(CCCCCCO)[C@@H]3C1=O (stereo not given in full)	0.547	0.428 (inactive)	0.806 (inactive)	-0.473 (inactive)	0.454 (inactive)	0.151 (inactive)	0.282 (inactive)	0.225 (inactive)	0.922	0.114
COc1ccc(-c2ccc3c(n2)CCCN3CC(O)CN2CCCc3nc(C)c(C)cc32)cc1 (stereo not given)	-0.671	-1.75 (inactive)	-0.559 (inactive)	1.18 (inactive)	0.274 (inactive)	-0.256 (inactive)	0.975 (inactive)	0.65 (inactive)	-0.836	1.15
COc1ccc([Si](C)(C)[C@@H]2[C@@H](CCO)O[C@]3(C(=O)N(Cc4ccc(NC(C)=O)cc4)c4ccccc43)[C@H]2C)cc1	-2.52	1.6 (inactive)	-5.15 (inactive)	-1.34 (inactive)	-0.094 (inactive)	3.91 (inactive)	-0.486 (inactive)	-0.937 (inactive)	-5.29	0.0291
CC(CCN1CCc2nc(-c3ccccc3)c(-c3ccccc3)cc2C1)=NOC[C@@H](C)[C@H](OCc1ccccc1)C(C)C	-1.12	-2.01 (inactive)	0.504 (inactive)	0.928 (inactive)	-0.315 (inactive)	0.0117 (inactive)	-1.23 (inactive)	-0.936 (inactive)	0.64	-0.04
CO[C@@H]1COC(=O)[C@@H]2CCCN2C(=O)[C@@H](C)COC(=O)[C@H](COCc2ccccc2)NC(=O)CC=C[C@H]1C	-0.327	0.185 (inactive)	-0.722 (inactive)	-0.241 (inactive)	-0.455 (inactive)	0.549 (inactive)	-0.489 (inactive)	-1.98 (inactive)	-0.228	-0.153
CCOC(=O)C[C@H]1[C@H](OC(=O)c2cc3ccccc3oc2=O)[C@@H](NC(=O)c2ccc3ccccc3n2)c2cc(OCCCO)ccc2N1C(=O)c1ccccc1	-0.983	-2.08 (inactive)	-0.668 (inactive)	-1.97 (inactive)	-0.754 (inactive)	-0.0333 (inactive)	-0.341 (inactive)	-0.753 (inactive)	-0.599	0.217
C[C@H](c1ccccc1)N1C(=O)[C@H]2[C@H]3[C@H](O)[C@H](O)CC(=O)[C@@H]3CC[C@H]2C1=O	-0.353	0.205 (inactive)	-0.486 (inactive)	-0.303 (inactive)	0.544 (inactive)	-0.897 (inactive)	-0.159 (inactive)	-0.0569 (inactive)	-0.523	-0.0826
CCN1C(=O)[C@H]2[C@H]3[C@H](O)[C@H](O)CC(=NOC[C@@H](C)[C@H](OCc4ccccc4)C(C)C)[C@@H]3CC[C@H]2C1=O	-0.725	-4.63 (inactive)	-0.959 (inactive)	-0.613 (inactive)	0.0525 (inactive)	-0.134 (inactive)	1.03 (inactive)	0.992 (inactive)	-0.989	-0.0599
O=C1C[C@@H](O)[C@@H](O)[C@@H]2[C@@H]3C(=O)N(c4ccc(F)cc4F)C(=O)[C@@H]3CC[C@@H]12	0.685	0.461 (inactive)	0.491 (inactive)	0.374 (inactive)	-0.626 (inactive)	-0.584 (inactive)	-0.385 (inactive)	-0.302 (inactive)	0.481	-0.0735
CCOC(=O)[C@H](Cc1ccccc1)NC(=O)CCC1CC(OC(=O)NCc2ccc3c(c2)OCO3)CC2(CCCC(COC(=O)NCc3ccccc3)O2)O1 (stereo not given in full)	0.966	-0.0513 (inactive)	0.637 (inactive)	0.208 (inactive)	0.0858 (inactive)	0.864 (inactive)	0.703 (inactive)	1.22 (inactive)	0.676	-0.0089
COC(=O)CC=C[C@@H](C)[C@H](OC)c1ccccc1Br	-0.327	-1.15 (inactive)	-0.397 (inactive)	-2.6 (inactive)	-0.655 (inactive)	0.791 (inactive)	0.25 (inactive)	-0.129 (inactive)	0.0866	-0.241
C#CCCCON=C1C[C@@H](O)[C@@H](O)[C@@H]2[C@@H]3C(=O)N(CCC(=O)OCC)C(=O)[C@@H]3CC[C@@H]12	-0.0517	-0.395 (inactive)	-1.01 (inactive)	0.175 (inactive)	-0.0485 (inactive)	-0.538 (inactive)	0.122 (inactive)	0.529 (inactive)	-0.739	-0.212
CCCCCN1CC=CC23O[C@@H]4C=CCOC(=O)[C@@H]4[C@H]2C(=O)N(C(CO)C(C)C)[C@@H]3C1=O (stereo not given in full)	0.862	1.02 (inactive)	0.111 (inactive)	0.204 (inactive)	0.0126 (inactive)	0.89 (inactive)	-0.128 (inactive)	-0.301 (inactive)	-0.0045	0.266
CC(C)=C1C(=O)C(c2ccccc2)=C2CN3C(=O)N(CCc4ccccc4)C(=O)[C@]3(Cc3ccc(F)cc3)[C@H]21	-1.22	0.255 (inactive)	-1.53 (inactive)	-0.0278 (inactive)	1.4 (inactive)	0.223 (inactive)	-0.933 (inactive)	-0.853 (inactive)	-0.942	-0.02
c1ccc(C2NCCc3c2[nH]c2ccccc32)cc1 (stereo not given)	0.278	-2.91 (inactive)	-0.104 (inactive)	-11 (active)	0.107 (inactive)	-0.104 (inactive)	-0.832 (inactive)	-1.79 (inactive)	-0.326	0.0043
CC(C)(C)OC(=O)CC[C@]1(C(=O)NCc2ccccc2)N=C(c2ccc(OCCCO)cc2)O[C@H]1c1ccccc1	0.461	0.69 (inactive)	-0.768 (inactive)	0.218 (inactive)	0.469 (inactive)	0.543 (inactive)	0.732 (inactive)	0.03 (inactive)	-0.135	-0.16
CC(C)C[C@@H]1NC(=O)[C@H]2C[C@@H](C(=O)NCCCCCCN(C)C)[C@@H](c3cccc(OCCO)c3)N2C1=O	-0.233	-0.0693 (inactive)	-0.891 (inactive)	0.344 (inactive)	-0.0059 (inactive)	-0.159 (inactive)	0.0442 (inactive)	0.0484 (inactive)	-0.992	0.0753
